Data from the supplement of paper PMC3334620.
Whole data set: some 33,000 sequences, median “E-score (-0.5 to 0.5)” near -0.0014, cut for the highest 2% near 0.25. This is one part of a sample in which the highest values are shown more often than they occur.

What follows are sequences tested against T1, Cad1 (UniProt P24813) (assay: PBM E-score (8-mer binding enrichment) (E-score (-0.5 to 0.5)); higher = stronger / more preferred TF binding). Settings: protein concentration: 100 nM; construct: GST-full length.
T1 sequence: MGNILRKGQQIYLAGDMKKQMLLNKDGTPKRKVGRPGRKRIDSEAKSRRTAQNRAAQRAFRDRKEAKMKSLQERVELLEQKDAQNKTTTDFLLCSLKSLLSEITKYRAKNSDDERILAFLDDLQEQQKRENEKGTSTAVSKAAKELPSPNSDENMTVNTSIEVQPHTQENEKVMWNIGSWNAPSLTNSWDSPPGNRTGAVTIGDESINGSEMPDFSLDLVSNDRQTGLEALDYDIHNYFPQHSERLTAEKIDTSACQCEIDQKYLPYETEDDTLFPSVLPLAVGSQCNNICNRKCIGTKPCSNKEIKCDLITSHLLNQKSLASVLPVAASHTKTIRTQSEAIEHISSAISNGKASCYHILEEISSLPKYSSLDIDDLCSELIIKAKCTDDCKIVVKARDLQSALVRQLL
Procedure: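 Universal 'all 10-mer' protein binding microarrays (Agilent AMADID 015681) probed with GST-tagged S. cerevisiae TFs (full-length or DBD) made by in vitro transcription/translation (PURExpress), about 100-200 nM. Bound TF was detected with fluorescent anti-GST. Each ungapped 8-mer (which stands for itself and its reverse complement) is scored by the PBM enrichment score (E-score), a modified Wilcoxon-Mann-Whitney statistic from -0.5 to +0.5, computed with the Universal PBM Analysis Suite. Scale: above 0.35 generally sequence-specific binding.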

| Sequence | PBM E-score |
| --- | --- |
| ACACAGCC | 0.0823 |
| CATAATAA | -0.0382 |
| GACCGTAA | -0.061 |
| CTTAGTCC | -0.0572 |
| AGCAATCG | 0.27 |
| AAAAAATA | 0.0934 |
| GCGCGCTA | 0.326 |
| ACTGGAGG | 0.0173 |
| AGACCTAT | 0.111 |
| CTGCTGTC | -0.0811 |
| AGGCTACT | -0.196 |
| ACACGCGT | 0.258 |
| ATTTCCAA | -0.03 |
| CTTCGTAA | 0.0607 |
| CTATTTAA | -0.0377 |
| AAAAGCGC | 0.0216 |
| TAATTACA | 0.265 |
| CGGGGGCC | -0.42 |
| ACATGGCC | 0.141 |
| CCGCAGAA | 0.179 |
| CGCGCGAG | 0.302 |
| TAACATAA | 0.287 |

| Sequence | PBM E-score |
| --- | --- |
| AACGGGGT | -0.13 |
| AGCGAAAA | -0.0296 |
| GCAGTTAC | 0.128 |
| AACGGATT | 0.317 |
| CAGGATCA | -0.0245 |
| AAAATTAT | 0.285 |
| GCTTACAA | 0.308 |
| GAGCATCC | -0.169 |
| AGCTCCGG | -0.115 |
| AAGCCGGC | 0.149 |
| CTCGAAGC | 0.00892 |
| CTAGAGAC | -0.243 |
| ATTACACC | 0.108 |
| AGTTAGTA | 0.0725 |
| ATGTCAGC | 0.315 |
| CGCGGATA | 0.258 |
| CATGCATG | 0.252 |
| ACGAAACA | 0.192 |
| CACGTTTC | -0.176 |
| CAAGCTTA | 0.159 |
| GCGCATCC | -0.0757 |
| AATTTGTC | 0.31 |

| Sequence | PBM E-score |
| --- | --- |
| AAACTTAA | 0.171 |
| GGCTTCCC | -0.0469 |
| CACTGGCA | -0.0733 |
| AGCGATTC | -0.021 |
| TGCTGACA | 0.334 |
| ACACTAAA | 0.144 |
| ACGTTGGG | 0.0171 |
| AGTGTGAC | -0.0643 |
| CGTTGGTA | 0.141 |
| GGGGTTCA | -0.191 |
| CTGGAATC | -0.0416 |
| GGCTTACA | 0.229 |
| GTCGCGAA | 0.0594 |
| AGGTCCGG | 0.0244 |
| ACTAAGCA | 0.181 |
| AGTATACA | 0.207 |
| ATTCGTTG | 0.258 |
| CCACTGTC | -0.0971 |
| ATCGATTG | 0.299 |
| AGTAATTG | 0.0751 |
| AGAAGGCT | -0.299 |
| CTTAAGGA | 0.0352 |

| Sequence | PBM E-score |
| --- | --- |
| CCTTGTAA | 0.049 |
| ACGCATTA | 0.145 |
| GCTTCACA | -0.0729 |
| CCCCGGAG | -0.2 |
| ACCGCCGA | -0.0944 |
| AAACGAAA | 0.287 |
| ACAAACAG | 0.0175 |
| AAATATAC | -0.0915 |
| GAAGAACA | 0.121 |
| GAGGTTCA | 0.0769 |
| ATGCATTA | 0.265 |
| AAGGGGGT | -0.389 |
| AAAAGAAG | 0.0683 |
| ATATTGTA | 0.0624 |
| ATGCATTC | 0.196 |
| AGAATGAT | 0.0516 |
| TACTGCGA | 0.0327 |
| GAACGGAA | -0.0319 |
| TCGCGCGA | 0.308 |
| AGGTCAAC | 0.00774 |
